Compounds with a hit are over-represented: about 3.2% of the library has one in this group of screens.
HEK293 tox: qHTS of GLP-1 Receptor Inverse Agonists: Cytotox Screen; AID 624418, 2012; HEK293 cAMP-luciferase reporter cells, luminescence, 24 h; 410,000 compounds, 0.13% hits; Potency, µM (series often up to 38.3 µM), without a hit: at the top dose activity change, negative = inhibition, hits mostly inhibitors;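 further: loss of luciferase light is scored as toxicity; on the % scale 0 is the no-effect control and ±100 the full control effect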
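Here, cytotoxicity is scored as loss of luminescence. The MLSMR collection was tested on cells seeded in medium containing 10% Nu serum, with a 24 hr compound exposure preceded by 12 hours of culture.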
GLP-1R inv ag: qHTS of GLP-1 Receptor Inverse Agonists (Inhibition Mode) | Glucagon-like peptide 1 receptor (Homo sapiens), P43220 | HEK293 GLP-1R CRE-luciferase, luminescence, 24 h; GLP-1R form is constitutively active | 410,000 compounds, 1.6% hits | Potency, µM (series often up to 38.3 µM), for the others: at the top dose activity change, negative = inhibition, most hits filed as inhibitors; further: on the % scale 0 is the no-effect control and ±100 the full control effect; nearly all actives have a fitted effect of over 55% in size
Target sequence (P43220 whole entry, looked up): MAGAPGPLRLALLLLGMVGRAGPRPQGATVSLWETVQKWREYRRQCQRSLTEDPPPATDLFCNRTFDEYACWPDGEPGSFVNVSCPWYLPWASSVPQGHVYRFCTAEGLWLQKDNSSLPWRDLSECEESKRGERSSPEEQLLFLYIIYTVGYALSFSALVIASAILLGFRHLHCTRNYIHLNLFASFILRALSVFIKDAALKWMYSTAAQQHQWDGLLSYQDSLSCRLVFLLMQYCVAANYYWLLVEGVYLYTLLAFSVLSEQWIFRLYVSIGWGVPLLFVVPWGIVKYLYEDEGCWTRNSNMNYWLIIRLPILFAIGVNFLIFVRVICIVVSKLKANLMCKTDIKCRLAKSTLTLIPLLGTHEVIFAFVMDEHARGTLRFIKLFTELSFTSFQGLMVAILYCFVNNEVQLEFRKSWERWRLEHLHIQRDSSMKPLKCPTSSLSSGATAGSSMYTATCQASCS
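HEK293 cells stably co-expressing a cAMP-responsive luciferase reporter and constitutively active GLP-1R were seeded, incubated 12 h, then exposed to compounds for 24 h at 37 C. Luminescence was read 12 min after detection reagent; inverse agonists lower signal.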
ClpP mod: qHTS Assay for Activators of ClpP. purified B. subtilis ClpP, FRET peptide cleavage, 20 min. Potency, µM (series often up to 57.5 µM), inactives show top-dose activity change, negative = active. 340,000 compounds, 1.9% hits; active means well fitted falling curve with a large enough effect; inconclusive means small, poorly fitted or top-dose-only effect; inactive means no such curve, though single readings can be large or run the other way; further: the source files actives as falling curves though it sought activators and does not explain the sign; nearly all actives have a fitted effect of over 65% in size
Target sequence (P80244 whole entry, looked up): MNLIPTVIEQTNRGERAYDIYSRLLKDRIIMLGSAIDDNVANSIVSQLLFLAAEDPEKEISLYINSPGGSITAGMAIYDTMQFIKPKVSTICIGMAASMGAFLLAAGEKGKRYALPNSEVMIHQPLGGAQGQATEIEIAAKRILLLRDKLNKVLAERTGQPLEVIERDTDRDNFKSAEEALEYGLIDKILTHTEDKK
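FRET quenching reversal measured ClpP activation: 10 microg/mL B. subtilis ClpP at pH 8 with the FRET-FV decapeptide, read at 430 nm after 320 nm excitation. The 20-min minus 0-min signal was scaled between DMSO/no-enzyme wells and ADEP (5.8 microM final).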
GLP1R ag: qHTS of GLP-1 Receptor Agonists; Glucagon-like peptide 1 receptor (Homo sapiens), P43220; 380,000 compounds, 0.007% hits; Potency, µM (series often up to 45.6 µM), inactives show top-dose activation, actives largely listed as activators; HEK293 GLP-1R CRE-luciferase, luminescence, 4-6 h; cells express a hypersensitive GLP-1R form; further: % of control where 0% means no effect
The depositor's hits bear a star; ? = inconclusive; . = no result given; [ ] = another dose, or the depositor's remark. Unless noted, the call rests on the fitted dose curve; in most records, active means well fitted curve in the direction sought with a large enough effect; inconclusive means small, poorly fitted or top-dose-only effect, or another doubt; inactive means no such curve, though single readings can be large; an effect the other way counts as inactive or inconclusive. Potency means the concentration at half of the fitted maximal effect.

SMILES	HEK293 tox	GLP-1R inv ag	ClpP mod	GLP1R ag
COc1ccc2cc(C(=O)NCc3ccc4c(c3)CCN4C(=O)c3ccc(F)cc3)[nH]c2c1	3.2%	8.5%	1.2%	.
O=C(CN1CCCCC1)Nc1cccc(Cl)c1	-11.5%	10.3%	-0.4%	-1.0%
c1ccc(-c2cn(-c3ccccc3)c3ncnc(N4CCCCC4)c23)cc1	-5.9%	3.16µM*	.	3.5%
Cc1cccc(C(=O)Nc2ccccc2C(=O)OCC(=O)Nc2ccc(C#N)cc2)c1	-18.4%	4.1%	15.8µM*	-23.4%
O=C(NCCc1ccncc1)Nc1ccc(Cl)c(Cl)c1	4.7%	?	.	-0.6%
CC(SCc1ccccc1)C(=O)N/N=C/c1cc2c(cc1Br)OCO2 (centres undefined)	76.0%	10µM*	-22.1%	1.1%
Cc1nc2c(c(SCC(=O)Nc3ccccc3C(F)(F)F)n1)CCC2	-2.0%	1.5%	0.1%	.
CCOc1ccc(NC(=O)CSc2nnnn2C2CC2)cc1S(=O)(=O)N1CCCC1	4.8%	3.0%	-0.4%	14.1%
FC(F)(F)c1cccc(NC(=S)NC(c2ccccc2)c2ccccc2)c1	7.9%	2.82µM*	-4.6%	5.5%
CCc1ccc(S(=O)(=O)c2cn(Cc3ccccc3)c3cc(N4CCCC4)c(F)cc3c2=O)cc1	6.3%	5.4%	2.82µM*	.
O=C(CN1C(=O)c2cccc3cccc1c23)NCC1CCCO1 (centres undefined)	55.1%	15.5%	25.1µM*	9.8%
COc1ccc(NC(=S)NCCSc2ccc(C)cc2)c(OC)c1	?	10µM*	1.3%	2.6%
CCOC(=O)c1ccccc1NC(=O)c1cc2sccc2n1C	3.7%	0.0%	28.2µM*	-6.2%
Cc1cccc(NC(=O)c2cc(-c3ccc(C)s3)nc3ccccc23)n1	-4.2%	10µM*	15.8µM*	-13.5%
CC(=O)c1cc(C#N)c(SCCC(C)C)nc1C	3.9%	4.0%	-0.8%	?
CCOc1ccc(CCNC(=O)c2ccc3c(c2)N(Cc2ccc(C)cc2)CCS3)cc1	10.1%	-2.7%	?	.
O=C(Cc1ccccc1)Nc1ccccc1Sc1ccccc1	30.8%	11.2µM*	1.6%	2.5%
COc1ccccc1N1CCN(C(=O)c2ccccc2Oc2ccccc2)CC1	-5.6%	8.91µM*	0.6%	3.2%
CC(=O)Nc1ccc(S(=O)(=O)N2CC3(C)CC2CC(C)(C)C3)cc1 (centres undefined)	-5.5%	?	.	9.5%
COc1ccc(OC)c2c1CCC2=O	28.1%	8.0%	31.6µM*	12.7%
COc1ccc2c(c1)CCc1c(C(=O)N3CC4(C)CC3CC(C)(C)C4)noc1-2 (centres undefined)	-10.8%	12.6µM*	-1.6%	2.0%
Cc1ccc(C(=O)N(Cc2ccco2)Cc2ccco2)cc1	8.6%	-8.8%	0.3%	.
CC1CCC(NC(=O)CCc2cn(Cc3ccccc3Cl)c3ccccc23)CC1 (centres undefined)	-5.0%	-24.6%	-11.8%	.
CC1CC2C3CCC4=CC(=O)C=CC4(C)[C@@]3(F)C(O)CC2(C)[C@@]1(O)C(=O)CCl (some centres undefined)	.	.	.	3.5%
CC1=CC(C)(C)NC(=S)N1C(C)c1ccccc1 (centres undefined)	10µM*	?	0.8%	6.7%
SMILES	HEK293 tox	GLP-1R inv ag	ClpP mod	GLP1R ag
Cc1cccc(NC(=O)c2cn(-c3ccccc3)nc2-c2ccccc2)c1C	6.2%	4.47µM*	-5.2%	.
Cc1ccc2nc(-c3ccc(SCC(=O)Nc4nc(C)cs4)nc3)[nH]c2c1	2.0%[1.53 µM]	5.5%	7.94µM*	-0.7%
Cc1ccc(C)c(N2CCN(c3nc4c(S(=O)(=O)c5ccccc5)nnn4c4ccc(Cl)cc34)CC2)c1	-12.9%	6.1%	-1.9%	.
O=C(CSc1nc(-c2cccc(Cl)c2)nc2cc(=O)[nH]n12)Nc1ccccc1	3.6%	-0.5%	-3.3%	.
O=C(O)c1cnn(-c2nc(-c3cccc(F)c3)cs2)c1C(F)(F)F	-0.9%	16.3%	.	1.5%
O=C(CCC1CCCC1)N1CCc2c([nH]c3ccccc23)C1c1ccc(Cl)cc1 (centres undefined)	12.8%	3.16µM*	-3.8%	.
COc1cc(NC(=O)Cn2c(=O)n(CC(=O)NCCc3ccc(OC)c(OC)c3)c(=O)c3sccc32)cc(OC)c1	-2.7%	13.3%	2.4%	.
CCOC(=O)c1c(-c2ccccc2)csc1NC(=O)c1cc(-c2ccc(F)cc2)on1	-0.8%	8.6%	3.9%	.
O=c1c2ccccc2c(C=NCCCN2CCOCC2)c(O)n1Cc1ccccc1	-10.2%	?	-0.9%	19.4%
CC(C(=O)Nc1cccc([N+](=O)[O-])c1)N1CCN(C/C=C/c2ccccc2)CC1 (centres undefined)	-27.9%	10µM*	-4.8%	10.9%
O=C(C[n+]1ccccc1)c1ccc(O)c(O)c1	.	.	1.8%	.
CCc1ccccc1NC(=O)CSc1nnc(-c2cc(OC)c(OC)c(OC)c2)o1	-5.3%	4.8%	0.2%	.
Cc1cc(=O)oc2cc(OC(C)C(=O)N3CCOCC3)ccc12 (centres undefined)	8.1%	6.4%	14.1µM*	-7.2%
CC(C)(C)C(=O)Nc1nc(-c2ccc3c(c2)OCO3)cs1	6.4%	10µM*	-1.0%	-4.4%
O=C(COc1ccccc1)NC1CCS(=O)(=O)C1 (centres undefined)	8.8%	20.6%	-3.3%	-5.8%
Cc1cccc(OCCNC(=O)c2cccc(Oc3ccc(C(F)(F)F)cc3[N+](=O)[O-])c2)c1	-18.1%	2.51µM*	1.9%	-2.0%
Cc1cccc(OCCCC(=O)O)c1C	14.6%	9.7%	-5.5%	-7.6%
CCOc1ccc2c(ccc(/C=C/c3cc(C)c4cccnc4c3O)[n+]2C)c1	11.2µM*	?	-3.8%	-30.2%
CC(Oc1cccc(Cl)c1)C(=O)NCc1ccc(S(N)(=O)=O)cc1 (centres undefined)	-8.8%	13.0%	-1.3%	-2.0%
CCS/C(N)=N/N=C/c1cc(C)ccc1O	?	?	2.1%	-34.5%
COc1ccccc1OCCNC(=O)c1cc(C2CC2)nc2c1cnn2C(C)C	-15.2%	1.5%	-19.1%	-1.6%
CCc1ccc(CNC(=O)c2cccc(-n3c(C)nc4cccnc43)c2)cc1	-6.4%	-5.2%	-1.1%	.
Cc1ccc(NC(=O)c2cc(C)n(-c3cccc(C)c3)c2C)cc1	?	11.2µM*	-4.2%	-2.0%
Cc1ccc(Nc2nc(-c3ccccc3)cs2)nc1	-14.1%	?	-2.9%	0.1%
